As a reminder, the Inhibition is the relative decrease from the control value, in per cent. Read a low Inhibition as a response near the control.

For the experiment, the system named is Plasmodium falciparum. As to the kind of experiment: GSK_TCMDC: Inhibition of Plasmodium falciparum 3D7 in whole red blood cells, using parasite LDH activity as an index of growth. Test compounds present at 2uM. Format: functional.
For `CNCCNCc1ccc(-c2ccc(-c3nc4cc(F)ccc4[nH]3)cc2)cc1.O=C(O)C(F)(F)F`, the Inhibition is given as 98%.
The result for `CC(=O)/N=C1\N=C(NC(C)=O)NC(C)(C)N1OCCCOc1ccc(Cl)c(Cl)c1` reads 96%.
The same measure for `Oc1cccc(Nc2nc(NCc3ccccc3)c3ccccc3n2)c1`: 95%; for `NS(=O)(=O)c1ccccc1Nc1nc(Nc2ccc(N3CCOCC3)cc2)nc2c1CCC2.O=CO`: 96%; for `CCOc1ccc(-c2nonc2NC(=O)c2ccc(F)cc2)cc1OCC`: 100%.
The same measure for `CCN1CCN(c2cc(C)c3cc(NC(=O)c4ccc(OC)c(OC)c4)ccc3n2)CC1`: 90%; for `Br.N=C1N=C(N)NC2(CCCCC2)N1OCCCOc1cccc2ccccc12`: 95%.
As to `O=C(c1ccc([N+](=O)[O-])o1)N1CCN(c2nc3c(Cl)cccc3s2)CC1`, the Inhibition is 91%.
The result for `FC(F)(F)c1ccc2[nH]c(-c3cccc(-c4cccc(CNCC5CCCO5)c4)c3)nc2c1.O=C(O)C(F)(F)F` (configuration not stated) reads 100%; that for `CC(C)CNCc1ccc(-c2cccc(CNC3CCN(Cc4ccccc4)CC3)c2)cc1.O=C(O)C(F)(F)F`, 100%.
`Cc1cc(N[C@@H](Cc2ccccc2)C(=O)NCCCOC(C)C)nc(NCC2CCCCC2)n1.O=C(O)C(F)(F)F` displayed an Inhibition of 94%.
Regarding `CN(CCCCCNC(=O)/C=C/c1ccc(Cl)c(Cl)c1)CCc1c[nH]c2ccccc12`, the Inhibition stood at 91%.
`CC(=O)Nc1nc(C(=O)Nc2ccc(-c3cccc(-c4nc5cc(C(F)(F)F)ccc5[nH]4)c3)cc2)cs1` returned an Inhibition of 100%.
The same measure for `NC(=O)c1cc(-c2ccccc2)cc2c(C3CCC(NCc4ccccc4)C3)c[nH]c12` (configuration not stated): 95%; for `O=C(Nc1cccc(-c2csc(-c3nc4ccccc4[nH]3)c2)c1)c1ccoc1`: 96%; for `O=c1cc(NCCCNC2CCCc3c2ccc2ccccc32)[nH]c2ccccc12` (configuration not stated): 94%.
The result for `Cc1cc(-c2cccc3c(C(=O)N4CCc5cc6nccc(N7CCCN(C)CC7)c6cc54)cccc23)cc(C)n1.Cl` reads 100%; that for `CCCCC(=O)Nc1cc(=O)[nH]c2nc(-c3ccc(Cl)cc3)nn12`, 89%; that for `O=C(O)C(F)(F)F.O=C1CCCN1CCCNCc1ccc(-c2cccc(-c3nc4cc(F)ccc4[nH]3)c2)cc1`, 100%.
The result for `O=C(c1ccc(-c2ccc(-c3nc4cc(C(F)(F)F)ccc4[nH]3)s2)cc1)N1CCCCC1CN1CCC(O)C1` (configuration not stated) reads 92%.
`COc1ccc2nccc([C@@H](O)CN3CCC(NC(=O)/C=C/c4ccc5[nH]c(=O)ccc5c4)CC3)c2c1` registered an Inhibition of 96%.
The same measure for `CCNC(=O)c1cc(S(=O)(=O)N2CCN(c3ccccn3)CC2)cs1`: 97%; for `C(=NNc1nc2ccccc2[nH]1)c1ccccc1OCc1ccccc1`: 100%; for `CC(C)(C)C(=O)Nc1ccc(N2CCN(C(c3ccccc3)c3ccccc3)CC2)c(Cl)c1`: 92%.
Turning to `COc1ccc2ccccc2c1C=NN=c1cc(C)[nH]c2cc(C(F)(F)F)ccc12`, the Inhibition came out at 92%.
The result for `O=C(/C=C/c1ccc(Cl)c(Cl)c1)NCCCCCCN1CCN(C(=O)Nc2cc(Cl)nc(Cl)c2)CC1` reads 100%.
The same measure for `O=C(/C=C/c1ccc(Cl)cc1)NCCCCCN1CCN(C(=O)C=Cc2ccc(Cl)c(Cl)c2)CC1.O=C(O)C(F)(F)F`: 92%.

These data come from ChEMBL document CHEMBL1157539, “Thousands of chemical starting points for antimalarial lead identification” (Nature, 2010).
